# Laboratory results reported in PubChem BioAssay AID624167 (Sanford-Burnham Center for Chemical Genomics, 2012).
# Experiment: inhibition of PEG-3 promoter-driven reporter – cell-based, HeLa, luciferase, CREF/GAPDH counter-screen panel, dose response (AID 624167)
# Conditions: CREF/GAPDH counter-screens; run 2, dose range 1, at 100 µM (top of the series)
row,SMILES,inhibition
1,Cc1cc(C)c(C)c(S(=O)(=O)N2CCN(C(=O)c3cc(=O)[nH]c4ccccc34)CC2)c1C,80.6%
2,COc1cccc(/C=N/NC(=O)c2c(C)nc3ccc(Cl)cn23)c1O,-51.4%
3,COc1cccc(OC)c1C(=O)Nc1cc(C)nn1-c1nc2ccccc2[nH]1,54.4%
4,CN(C)CC1CCC/C(=C\c2ccc(OC(=O)c3ccc(Cl)cc3)cc2)C1=O (stereo not drawn),84.9%
5,Cc1ccc(OCC(=O)c2cc(C)n(Cc3ccco3)c2C)c([N+](=O)[O-])n1,66.6%
6,O=C(COc1ccc2c(c1)CCC2)Nc1ccccn1,94.9%
7,O=C(N/N=C\c1c(O)ccc2ccccc12)c1ccc(Cn2cccn2)o1,34.2%
8,CCc1ccc(/C=C2\SC(=S)N(CCCC(=O)NC3=NCCS3)C2=O)cc1,72.9%
9,Cc1ccc(NC(=S)NC(=O)c2ccc(F)cc2)cc1S(=O)(=O)Nc1ccccc1Cl,55.6%
10,OCCCNc1nccc(-c2cc(Nc3cccc(Cl)c3)ncn2)n1,51.4%
11,CC(=O)NC(c1ccc(Cl)cc1)c1ccc2cccnc2c1O (stereo not drawn),64.1%
12,CCCCCCN1C=C/C(=C\C=C(C#N)C#N)c2ccccc21,22.9%
13,CC(C)CCCCCCCCCCCCC(=O)NCC(=O)NC1C(O)C(O)C(Nc2ncnc3nc[nH]c23)OC1C(O)CO (stereo not drawn),98.2%
14,Cc1cc(C)c2sc(NNC(=O)c3ccc(S(=O)(=O)N4CCc5ccccc5C4)cc3)nc2c1,62%
15,O=[N+]([O-])c1ccc(S(=O)(=O)c2ccccc2)nc1,94.5%
16,CN(O)C(=S)c1ccccc1,14.9%
17,CCOc1cccc(/C=N/NC(=S)Nc2cc(S(=O)(=O)N3CCOCC3)ccc2N2CCOCC2)c1O,-7.85%

row,SMILES,inhibition
1,CCc1ccc(/C=C2\SC(=S)N(CCCC(=O)Nc3ccccn3)C2=O)cc1,25.6%
2,CCSc1nc2ccccc2n1C(=O)/C=C\c1ccc(OC)c(OC)c1,81.2%
3,CN(C)S(=O)(=O)c1ccc(-c2csc(N/N=C/c3ccc(O)cc3)n2)cc1,91.1%
4,C(=N\Nc1ccc2ccccc2n1)/c1ccc2c(c1)OCCO2,92%
5,O=C(O)c1ccc(N/N=C/c2ccc(OC(=O)c3cccc(Cl)c3)cc2)cc1,97.2%
6,Cc1ccc(-n2c(N)c(C(=O)Nc3c(C)n(C)n(-c4ccccc4)c3=O)c3nc4ccccc4nc32)cc1,81.3%
7,Cc1ccccc1CNC(=O)C1CCCN(c2nnc(C)c3c(C)n(-c4ccccc4)nc23)C1 (stereo not drawn),94.8%
8,COc1ccc(C(NC(=O)C(C)C)c2ccc3cccnc3c2O)cc1 (stereo not drawn),40.9%
9,CC(=O)c1sc2c(c1OC(=O)c1ccc(Cl)cc1Cl)c(=O)n(-c1ccccc1)c(=S)n2-c1ccccc1,79.3%
10,NC(C(=O)O)C1ON=C(Cl)C1O (stereo not drawn),70.1%
11,O=C(O)c1ccc(N/N=C/c2ccc3nccnc3c2)cc1,99.2%
12,C=C1CC2(OC1=O)c1ccccc1CCc1ccccc12,99.7%
13,CC1CC(C)C(=O)C(C(CC2CC(=O)NC(=O)C2)OC(=O)CC(=O)c2ccccc2)C1 (stereo not drawn),90.5%
14,O=C(Nc1ccccc1C(=O)Nc1nnc(C(F)(F)F)s1)c1ccccc1,60.9%
15,C=CCn1c(C)cc(C(=O)COc2ccc(C)nc2[N+](=O)[O-])c1C,51.8%
16,CC(C)(C)c1ccc(Cn2c(=O)cnc3ccccc32)cc1,96.6%
